Hits are enriched below; roughly 18% of the tested compounds scored in any of these assays.
TDP1 cell noCPT – qHTS for Inhibitors of human tyrosyl-DNA phosphodiesterase 1 (TDP1): qHTS in cells in absence of CPT; 420,000 tested, 15% active; DT40 Tdp1-/- hTDP1 cells, no CPT, ATP luminescence, 48 h; Potency, µM (highest dose often 46.2 µM), inactives show at the top dose activity change, negative = growth inhibition, hits mostly inhibitors; further: potency means the concentration at half of the fitted maximal effect; on the % scale 0 is the no-effect control and ±100 the full control effect; nearly all actives have a fitted effect of over 55% in size
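Stably hTDP1-transfected Tdp1-null chicken DT40 cells were treated with library compounds minus camptothecin and grown for at least 48 hr at 37 °C, after which cellular ATP was quantified by luminescence.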
TDP1 block – blocks human tyrosyl-DNA phosphodiesterase 1; 350,000 tested, 0.28% active; recombinant TDP1, AlphaScreen DNA substrate cleavage; Q9NUW8; Potency, µM (doses to about 130 µM), for inactives: at the top dose activity change, negative = inhibition, usual class: inhibitors; further: potency means the concentration at half of the fitted maximal effect; on the % scale 0 is the no-effect control and ±100 the full control effect; nearly all actives have a fitted effect of over 40% in size
Target sequence (Q9NUW8 whole entry, looked up): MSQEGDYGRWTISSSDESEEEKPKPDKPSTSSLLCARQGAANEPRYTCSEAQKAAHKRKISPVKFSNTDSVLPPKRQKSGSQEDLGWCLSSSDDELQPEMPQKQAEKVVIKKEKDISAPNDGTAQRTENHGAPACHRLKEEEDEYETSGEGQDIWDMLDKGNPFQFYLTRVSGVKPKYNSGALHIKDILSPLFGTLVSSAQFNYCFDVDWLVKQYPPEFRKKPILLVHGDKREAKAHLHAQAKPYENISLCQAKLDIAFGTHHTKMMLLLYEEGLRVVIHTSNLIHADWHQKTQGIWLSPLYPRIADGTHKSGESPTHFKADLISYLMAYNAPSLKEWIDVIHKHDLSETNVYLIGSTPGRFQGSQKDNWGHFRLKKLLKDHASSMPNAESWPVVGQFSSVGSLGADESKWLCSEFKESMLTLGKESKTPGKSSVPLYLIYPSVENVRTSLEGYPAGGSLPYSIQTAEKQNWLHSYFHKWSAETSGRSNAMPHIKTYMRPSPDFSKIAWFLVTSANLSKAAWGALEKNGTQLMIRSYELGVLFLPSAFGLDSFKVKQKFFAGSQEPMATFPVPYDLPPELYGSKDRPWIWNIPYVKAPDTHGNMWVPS
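Signal: AlphaScreen proximity between streptavidin donor and anti-FITC acceptor beads on intact substrate. Reaction: Tdp1 1 nM, substrate 15 nM final, 5 min RT after 15 min compound preincubation.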
HepG2 tox – counter-screen for TGF-b inhibitors: cytotoxicity in HepG2 cells. HepG2 CAGA-GFP viability, ATP luminescence, 18 h. Potency, µM (titrated, usually from 46.1 µM), inactives show top-dose activity change, negative = cytotoxicity, most hits filed as cytotoxic. 410,000 tested, 0.76% active. AID 588856; further: potency means the concentration at half of the fitted maximal effect
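CellTiter-Glo luminescence gave cytotoxicity after 18 hours at 37 degrees C. The cells were HepG2 CAGA-GFP in 1% FBS DMEM, stimulated with 500 pg/mL TGF-beta after compound addition. %Activity was normalised to no-cell wells (complete cell-killing) and DMSO (no toxicity), and curves were fitted and classified.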
TGFb inhibitor – inhibitors of TGF-b signaling. 410,000 tested, 1.2% active. HepG2 CAGA-GFP TGF-b/SMAD3 reporter, GFP fluorescence, 18 h; TGF-beta stimulated, 500 pg/mL final. AID 588855. Potency, µM (doses to about 46.1 µM), for inactives: top-dose activity, negative = inhibition, hits mostly inhibitors; further: potency means the concentration at half of the fitted maximal effect; on the % scale 0 is the no-effect control and ±100 the full control effect; nearly all actives have a fitted effect of over 65% in size
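Inhibition of TGF-beta-driven CAGA-GFP reporter expression in HEPG2 cells is measured by cellular GFP fluorescence after 18 h stimulation with 500 pg/mL recombinant TGF-beta in 1% FBS medium at 37 degrees C.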
IL-1B inflam inh – inflammasome signaling inhibition, IL-1 beta readout. THP-1 LPS/ATP IL-1B secretion, AlphaLISA, 16 h; stronger effect = lower value. activity change, % at 57.5 µM. 360,000 tested, 4.7% active; in the data active means activity change below about -50%; inconclusive means mostly about -30% to -49%; further: on the % scale 0 is the no-effect control and ±100 the full control effect
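THP-1 cells pretreated 1 hr with compounds (up to 57.5 uM final), then stimulated with LPS (250 ng/mL final) plus ATP (1.25 mM final); secreted IL-1B measured by AlphaLISA after 16 hr, decreased signal indicating inhibition.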
TDP1 cell CPT – DT40-hTDP1 cell growth loss with CPT; chicken DT40 Tdp1-/-;hTDP1 cells + 20 nM CPT, ATP luminescence, 48 h; Potency, µM (series often up to 46.2 µM), for the others: at the top dose activity change, negative = growth inhibition, actives largely listed as inhibitors; 420,000 tested, 12% active; further: potency means the concentration at half of the fitted maximal effect; on the % scale 0 is the no-effect control and ±100 the full control effect; nearly all actives have a fitted effect of over 55% in size
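Cell growth measured by CellTiter-Glo luminescence after a minimum 48 h, 37 C compound exposure with 20 nM CPT in Tdp1-knockout DT40 cells stably expressing hTDP1, seeded 400/well; qHTS titration format.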
An asterisk follows results filed as active; ? = inconclusive; · = no result given; [ ] = remark or other dose. Unless noted, the call rests on the fitted dose curve; in most records, active means well fitted curve in the direction sought with a large enough effect; inconclusive means small, poorly fitted or top-dose-only effect, or another doubt; inactive means no such curve, though single readings can be large; an effect the other way counts as inactive or inconclusive.

SMILES	TDP1 cell noCPT	TDP1 block	HepG2 tox	TGFb inhibitor	IL-1B inflam inh	TDP1 cell CPT
COc1ccc(-c2nnc(SCC(=O)NC3CCCC3)nc2-c2ccc(OC)c(OC)c2)cc1OC	21µM*	-1%	0%	?	·	18µM*
Cc1ccc2nc(N(Cc3cccnc3)C(=O)C3CCCCC3)sc2c1	?	0%	-4%	-1%	·	?
Cc1nc(SCc2ccc(OCCC(C)C)cc2)n[nH]1	?	-2%	-12%	11%	23	15µM*
CCOC(=O)C1=C(C)N=c2s/c(=C/c3ccco3)c(=O)n2C1c1cccc(OC)c1 (stereo not drawn)	23µM*	-6%	-4%	-2%	-24	?
Cc1ccc(Cc2cnc(N3C(=N)SC(C)C3=O)s2)cc1 (stereo not drawn)	?	10%	-12%	?	5	?
c1ccc(CN2CCC(Nc3ncnc4sccc34)CC2)cc1	2%	1%	-6%	14%	0	10%
CC(O)c1nc2ccccc2n1CCCOc1ccccc1 (stereo not drawn)	16µM*	·	-6%	12%	63	?
CCCNC(=O)c1c(N)n(-c2ccc3c(c2)OCO3)c2nc3ccccc3nc12	15µM*	-4%	0%	0%	-22	8.2µM*
CCN1CCc2c(OCc3ccccc3)cccc2C1=O	?	8%	-16%	3%	?	-18%
CCOC(=O)c1c(N)n(-c2ccc(C)c(Cl)c2)c2nc3ccccc3nc12	·	1%	-8%	17%	·	·
NC1=NC[C@@H](Cc2ccc(O)cc2)N1CCCCC1CCCCC1	3.7µM*	1%	-18%	-1%	?	5.2µM*
Cc1ccccc1OCc1nc2c3cnn(-c4cccc(F)c4)c3ncn2n1	?	-1%	-3%	·	·	?
O=C(NCC1CCCO1)C(=Cc1cccc([N+](=O)[O-])c1)C(=O)NCC1CCCO1 (stereo not drawn)	23µM*	3%	0%	?	-110*	?
CCOc1ccc(C(=O)Nc2ccc(-n3nncc3-c3ccc(OC)cc3)cc2)cc1	?	5%	-8%	4%	·	?

Screens: PubChem, National Center for Advancing Translational Sciences (NCATS)
